{
  "source": "the supplement of paper PMC10849652",
  "experiment_in_all_cases": "log2 fold change, soluble protein after heating vs DMSO (PISA); higher = thermal stabilisation; K562 cells, 10 uM, 30 min; active = over 0.2 and 3.5 SD of the protein, either way, in both replicates (recomputed)",
  "key": {"[1]": {"compound": "C1=CC=C(C=C1)[C@H](COC2=CC3=C(C=C2)NC(=O)N3)NC(=O)C4=CC=CN(C4=O)CC5=CC(=C(C=C5)F)F", "method_in_brief": "(§1)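 Thermal stability values are relative to control samples and come from duplicates. They are expressed as log2 fold changes. For measurement, K562 cells (2×10^6 cells/mL) received 10 μM compound for 30 min, and aliquots were heated for 3 min over 48°C-58°C, pooled, and extracted at 4°C in PBS with 0.5% NP-40. Soluble protein, the supernatant after 21,000xg for 90 min, was quantified by TMTpro 16plex LC-MS/MS with equalised channel sums.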"}, "[2]": {"compound": "CC1=C(SC2=C1C(=N[C@H](C3=NN=C(N32)C)CC(=O)N)C4=CC=C(C=C4)Cl)C", "method_in_brief": "as §1"}, "[3]": {"compound": "CC1=C2C(=CC=C1)N=C(N(C2=O)C3=CC=CC=C3C)CN4C=NC5=C(N=CN=C54)N", "method_in_brief": "as §1"}, "[4]": {"compound": "Cc1sc2c(c1C)C(c1ccc(Cl)cc1)=N[C@@H](CC(=O)OC(C)(C)C)c1nnc(C)n1-2", "method_in_brief": "as §1"}, "[5]": {"compound": "c1ccc([C@@H]2C[C@H]2NC2CCNCC2)cc1", "method_in_brief": "as §1"}},
  "note": "About 7,900 targets were measured; listed, in parts, are those with a hit and a random draw of the rest. About 0.6% of all pairs of compound and target were hits. Values without a mark were called inactive.",
  "data": [
    {"target": "FAM3A (UniProt P98173)", "sequence (P98173 whole entry, looked up)": "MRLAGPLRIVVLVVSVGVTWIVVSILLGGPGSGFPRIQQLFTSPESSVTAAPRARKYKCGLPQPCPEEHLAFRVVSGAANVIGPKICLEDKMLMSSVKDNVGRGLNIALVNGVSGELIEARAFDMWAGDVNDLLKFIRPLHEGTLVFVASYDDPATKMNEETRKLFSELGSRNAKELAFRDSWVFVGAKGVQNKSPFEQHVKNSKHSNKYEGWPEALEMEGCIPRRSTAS", "values": [
      {"measurement": "log2 fold change", "setting": "[1]", "result": -0.01},
      {"measurement": "log2 fold change", "setting": "[2]", "result": -0.001},
      {"measurement": "log2 fold change", "setting": "[3]", "result": 0.038},
      {"measurement": "log2 fold change", "setting": "[4]", "result": -0.051},
      {"measurement": "log2 fold change", "setting": "[5]", "result": -0.014}
    ]},
    {"target": "CYP51A1 (UniProt Q16850)", "sequence (Q16850 whole entry, looked up)": "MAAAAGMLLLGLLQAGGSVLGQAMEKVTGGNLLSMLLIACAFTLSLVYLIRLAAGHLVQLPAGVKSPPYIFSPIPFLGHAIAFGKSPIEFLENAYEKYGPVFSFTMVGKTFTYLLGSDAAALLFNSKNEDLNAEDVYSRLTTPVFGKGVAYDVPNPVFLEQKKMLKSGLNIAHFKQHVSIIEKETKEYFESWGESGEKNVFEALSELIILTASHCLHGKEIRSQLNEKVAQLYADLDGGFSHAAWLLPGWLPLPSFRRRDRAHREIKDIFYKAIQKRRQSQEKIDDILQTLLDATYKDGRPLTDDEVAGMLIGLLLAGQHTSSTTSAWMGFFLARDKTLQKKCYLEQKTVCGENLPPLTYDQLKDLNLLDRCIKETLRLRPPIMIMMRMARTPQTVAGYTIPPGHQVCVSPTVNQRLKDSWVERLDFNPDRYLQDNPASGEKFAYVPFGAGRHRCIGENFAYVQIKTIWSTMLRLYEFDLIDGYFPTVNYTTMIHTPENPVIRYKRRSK", "values": [
      {"measurement": "log2 fold change", "setting": "[1]", "result": -0.096},
      {"measurement": "log2 fold change", "setting": "[2]", "result": 0.055},
      {"measurement": "log2 fold change", "setting": "[3]", "result": -0.037},
      {"measurement": "log2 fold change", "setting": "[4]", "result": -0.01},
      {"measurement": "log2 fold change", "setting": "[5]", "result": -0.001}
    ]},
    {"target": "EFL1 (UniProt Q7Z2Z2)", "sequence (Q7Z2Z2 whole entry, looked up)": "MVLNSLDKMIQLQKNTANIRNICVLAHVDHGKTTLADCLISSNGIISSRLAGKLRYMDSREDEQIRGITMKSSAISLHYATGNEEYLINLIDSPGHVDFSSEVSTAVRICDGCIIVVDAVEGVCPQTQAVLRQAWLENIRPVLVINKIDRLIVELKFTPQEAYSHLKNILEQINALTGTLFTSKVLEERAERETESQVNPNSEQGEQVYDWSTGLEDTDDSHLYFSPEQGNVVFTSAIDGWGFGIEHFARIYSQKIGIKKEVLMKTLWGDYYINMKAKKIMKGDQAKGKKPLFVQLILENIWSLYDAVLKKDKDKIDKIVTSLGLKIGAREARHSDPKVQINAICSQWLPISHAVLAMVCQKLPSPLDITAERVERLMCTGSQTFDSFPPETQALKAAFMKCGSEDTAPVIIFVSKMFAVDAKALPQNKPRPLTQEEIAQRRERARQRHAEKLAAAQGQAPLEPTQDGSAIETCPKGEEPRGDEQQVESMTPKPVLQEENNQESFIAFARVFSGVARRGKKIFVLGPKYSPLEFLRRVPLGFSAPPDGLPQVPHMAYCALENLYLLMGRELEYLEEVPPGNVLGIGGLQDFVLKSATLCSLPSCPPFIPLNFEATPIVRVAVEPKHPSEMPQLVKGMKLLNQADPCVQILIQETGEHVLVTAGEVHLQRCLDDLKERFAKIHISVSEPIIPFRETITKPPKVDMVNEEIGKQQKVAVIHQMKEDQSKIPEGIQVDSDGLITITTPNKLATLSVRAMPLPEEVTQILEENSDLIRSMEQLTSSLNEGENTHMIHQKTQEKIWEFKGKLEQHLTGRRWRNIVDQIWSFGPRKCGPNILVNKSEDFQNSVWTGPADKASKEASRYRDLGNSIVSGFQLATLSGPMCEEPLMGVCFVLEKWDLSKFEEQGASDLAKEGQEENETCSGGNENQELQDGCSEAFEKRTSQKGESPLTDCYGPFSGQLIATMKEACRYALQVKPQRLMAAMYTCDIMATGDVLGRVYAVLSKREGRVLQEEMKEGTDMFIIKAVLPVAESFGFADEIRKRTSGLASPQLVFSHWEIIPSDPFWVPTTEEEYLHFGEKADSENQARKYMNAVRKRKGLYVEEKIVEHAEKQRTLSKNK", "values": [
      {"measurement": "log2 fold change", "setting": "[1]", "result": -0.042},
      {"measurement": "log2 fold change", "setting": "[2]", "result": 0.051},
      {"measurement": "log2 fold change", "setting": "[3]", "result": 0.083},
      {"measurement": "log2 fold change", "setting": "[4]", "result": 0.008},
      {"measurement": "log2 fold change", "setting": "[5]", "result": -0.017}
    ]},
    {"target": "DDX39A (UniProt O00148)", "sequence (O00148 whole entry, looked up)": "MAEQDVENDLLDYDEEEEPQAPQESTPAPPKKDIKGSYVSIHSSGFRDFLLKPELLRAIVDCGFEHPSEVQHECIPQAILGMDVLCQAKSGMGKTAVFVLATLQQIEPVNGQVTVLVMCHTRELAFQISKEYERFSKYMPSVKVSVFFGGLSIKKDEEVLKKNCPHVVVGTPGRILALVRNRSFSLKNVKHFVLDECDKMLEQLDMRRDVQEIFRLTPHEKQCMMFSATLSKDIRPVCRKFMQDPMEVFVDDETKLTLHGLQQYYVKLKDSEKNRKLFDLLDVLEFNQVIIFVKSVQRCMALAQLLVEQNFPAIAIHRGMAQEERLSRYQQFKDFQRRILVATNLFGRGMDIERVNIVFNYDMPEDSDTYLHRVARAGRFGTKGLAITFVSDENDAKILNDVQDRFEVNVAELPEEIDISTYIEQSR", "values": [
      {"measurement": "log2 fold change", "setting": "[1]", "result": -0.174},
      {"measurement": "log2 fold change", "setting": "[2]", "result": 0.063},
      {"measurement": "log2 fold change", "setting": "[3]", "result": 0.025},
      {"measurement": "log2 fold change", "setting": "[4]", "result": 0.015},
      {"measurement": "log2 fold change", "setting": "[5]", "result": -0.01}
    ]},
    {"target": "EED, A0A5F9ZI63", "values": [
      {"measurement": "log2 fold change", "setting": "[1]", "result": 0.002},
      {"measurement": "log2 fold change", "setting": "[2]", "result": 0.011},
      {"measurement": "log2 fold change", "setting": "[3]", "result": 0.03},
      {"measurement": "log2 fold change", "setting": "[4]", "result": -0.029},
      {"measurement": "log2 fold change", "setting": "[5]", "result": -0.006}
    ]},
    {"target": "DCAF10 (UniProt Q5QP82)", "sequence (Q5QP82 whole entry, looked up)": "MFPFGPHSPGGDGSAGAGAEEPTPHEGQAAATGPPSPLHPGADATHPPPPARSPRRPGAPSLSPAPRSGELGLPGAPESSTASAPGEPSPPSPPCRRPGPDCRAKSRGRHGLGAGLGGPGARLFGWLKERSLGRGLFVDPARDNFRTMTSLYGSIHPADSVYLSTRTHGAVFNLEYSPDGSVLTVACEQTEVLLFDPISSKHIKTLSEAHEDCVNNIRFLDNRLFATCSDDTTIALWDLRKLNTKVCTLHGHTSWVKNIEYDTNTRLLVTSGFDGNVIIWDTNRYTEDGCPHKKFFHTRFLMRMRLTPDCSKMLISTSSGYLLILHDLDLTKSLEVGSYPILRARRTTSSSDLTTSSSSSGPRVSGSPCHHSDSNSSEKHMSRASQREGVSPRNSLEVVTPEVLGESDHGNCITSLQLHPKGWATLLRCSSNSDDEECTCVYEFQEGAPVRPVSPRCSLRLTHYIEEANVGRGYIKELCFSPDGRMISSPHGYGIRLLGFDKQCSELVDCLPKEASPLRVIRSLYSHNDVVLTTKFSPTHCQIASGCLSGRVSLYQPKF", "values": [
      {"measurement": "log2 fold change", "setting": "[1]", "result": 0.015},
      {"measurement": "log2 fold change", "setting": "[2]", "result": -0.018},
      {"measurement": "log2 fold change", "setting": "[3]", "result": 0.056},
      {"measurement": "log2 fold change", "setting": "[4]", "result": 0.013},
      {"measurement": "log2 fold change", "setting": "[5]", "result": -0.011}
    ]},
    {"target": "FAM83D (UniProt Q9H4H8)", "sequence (Q9H4H8 whole entry, looked up)": "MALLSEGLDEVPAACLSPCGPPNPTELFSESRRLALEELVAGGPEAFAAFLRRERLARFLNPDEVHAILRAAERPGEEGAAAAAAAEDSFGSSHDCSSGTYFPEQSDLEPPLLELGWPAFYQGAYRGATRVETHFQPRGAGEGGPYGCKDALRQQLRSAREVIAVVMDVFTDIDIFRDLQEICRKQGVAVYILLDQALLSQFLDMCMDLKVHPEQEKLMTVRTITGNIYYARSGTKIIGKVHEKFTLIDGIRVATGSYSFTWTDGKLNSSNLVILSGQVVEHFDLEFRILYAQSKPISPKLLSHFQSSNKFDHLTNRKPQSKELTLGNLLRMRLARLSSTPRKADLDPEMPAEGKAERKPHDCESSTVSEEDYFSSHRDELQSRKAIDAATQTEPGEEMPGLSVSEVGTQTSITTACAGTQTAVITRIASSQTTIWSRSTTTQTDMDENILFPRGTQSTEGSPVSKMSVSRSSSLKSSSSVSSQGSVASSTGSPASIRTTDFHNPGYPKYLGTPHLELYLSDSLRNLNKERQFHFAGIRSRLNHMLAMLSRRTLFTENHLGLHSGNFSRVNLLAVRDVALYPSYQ", "values": [
      {"measurement": "log2 fold change", "setting": "[1]", "result": -0.068},
      {"measurement": "log2 fold change", "setting": "[2]", "result": 0.027},
      {"measurement": "log2 fold change", "setting": "[3]", "result": 0},
      {"measurement": "log2 fold change", "setting": "[4]", "result": 0.045},
      {"measurement": "log2 fold change", "setting": "[5]", "result": 0.06}
    ]},
    {"target": "DCAF6 isoform 3 (UniProt Q58WW2)", "sequence (Q58WW2 whole entry, looked up)": "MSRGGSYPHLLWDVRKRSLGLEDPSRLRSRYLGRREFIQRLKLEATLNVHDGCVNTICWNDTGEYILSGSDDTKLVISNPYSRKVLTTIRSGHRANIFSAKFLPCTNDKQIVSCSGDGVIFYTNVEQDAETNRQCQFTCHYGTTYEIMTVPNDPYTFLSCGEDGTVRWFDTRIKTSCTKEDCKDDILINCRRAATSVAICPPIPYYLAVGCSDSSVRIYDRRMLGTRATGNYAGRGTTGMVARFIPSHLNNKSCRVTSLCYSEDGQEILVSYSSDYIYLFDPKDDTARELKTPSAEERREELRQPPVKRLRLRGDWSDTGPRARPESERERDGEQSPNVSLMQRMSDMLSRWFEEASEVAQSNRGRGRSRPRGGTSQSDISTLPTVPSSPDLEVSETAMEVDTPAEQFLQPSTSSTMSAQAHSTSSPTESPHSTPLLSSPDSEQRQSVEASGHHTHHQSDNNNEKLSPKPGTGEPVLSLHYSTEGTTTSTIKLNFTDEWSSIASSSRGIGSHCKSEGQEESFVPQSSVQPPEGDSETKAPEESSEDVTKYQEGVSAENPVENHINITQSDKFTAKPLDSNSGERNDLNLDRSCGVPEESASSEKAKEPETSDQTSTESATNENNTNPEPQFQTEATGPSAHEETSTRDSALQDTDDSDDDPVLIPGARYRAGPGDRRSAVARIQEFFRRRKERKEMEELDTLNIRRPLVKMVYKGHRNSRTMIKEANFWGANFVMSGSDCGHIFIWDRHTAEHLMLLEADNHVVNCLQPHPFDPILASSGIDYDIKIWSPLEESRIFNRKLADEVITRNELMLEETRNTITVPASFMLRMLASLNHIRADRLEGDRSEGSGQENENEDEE", "values": [
      {"measurement": "log2 fold change", "setting": "[1]", "result": 0.04},
      {"measurement": "log2 fold change", "setting": "[2]", "result": -0.017},
      {"measurement": "log2 fold change", "setting": "[3]", "result": 0.003},
      {"measurement": "log2 fold change", "setting": "[4]", "result": 0.032},
      {"measurement": "log2 fold change", "setting": "[5]", "result": 0.027}
    ]},
    {"target": "EXTL2 (UniProt Q9UBQ6)", "sequence (Q9UBQ6 whole entry, looked up)": "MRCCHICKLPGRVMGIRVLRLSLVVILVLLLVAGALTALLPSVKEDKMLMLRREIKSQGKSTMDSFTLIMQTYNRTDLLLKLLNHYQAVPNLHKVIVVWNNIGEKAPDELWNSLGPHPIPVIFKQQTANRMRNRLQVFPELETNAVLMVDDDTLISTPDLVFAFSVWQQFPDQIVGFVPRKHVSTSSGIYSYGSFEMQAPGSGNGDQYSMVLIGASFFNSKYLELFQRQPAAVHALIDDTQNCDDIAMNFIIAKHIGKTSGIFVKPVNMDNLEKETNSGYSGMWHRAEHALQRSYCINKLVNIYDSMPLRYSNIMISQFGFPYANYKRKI", "values": [
      {"measurement": "log2 fold change", "setting": "[1]", "result": 0.028},
      {"measurement": "log2 fold change", "setting": "[2]", "result": 0.106},
      {"measurement": "log2 fold change", "setting": "[3]", "result": 0.003},
      {"measurement": "log2 fold change", "setting": "[4]", "result": "0.316 (active)"},
      {"measurement": "log2 fold change", "setting": "[5]", "result": -0.211}
    ]}
  ]
}
